Reference: the supplement of paper PMC8285479
Counter-ions that a name gives are not always drawn. ± gives the standard deviation of the averaged measurements. The full ranking holds about 1,900 compounds; the median of “normalised cell viability (NPI; 0 = phenylarsine oxide control, 1 = DMSO control)” is about 1, and the lowest 2% start at about 0.039. The sample as a whole holds a higher share of the lowest values than the screen did.

Test system: NCI-H1944
Test: normalised cell viability (NPI; 0 = phenylarsine oxide control, 1 = DMSO control) (fraction of DMSO control); NCI-H1944 is a non-small cell lung cancer line; higher = more viable cells (less compound toxicity)
Details: 6 days
[1] = glucocorticoid arm: hydrocortisone 2.75 uM co-treatment, compound 1 µM
[2] = glucocorticoid arm: hydrocortisone 2.75 uM co-treatment, compound 5 µM
[3] = glucocorticoid arm: hydrocortisone 2.75 uM pre-treated 2 days and continued, compound 1 µM
[4] = glucocorticoid arm: hydrocortisone 2.75 uM pre-treated 2 days and continued, compound 5 µM
[5] = glucocorticoid arm: vehicle, compound 1 µM
[6] = glucocorticoid arm: vehicle, compound 5 µM
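Note: CTB read-out in 384-well plates, triplicate wells, NPI normalised per plate against 1 µM phenylarsine oxide (0) and 0.1% DMSO (1) controls.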

SMILES | normalised cell viability [1] | normalised cell viability [2] | normalised cell viability [3] | normalised cell viability [4] | normalised cell viability [5] | normalised cell viability [6]
N[C@@H](CCC(=O)N[C@@H](CSN=O)C(=O)NCC(=O)O)C(=O)O [S-Nitrosoglutathione] | 1.003 ± 0.0058 | 1.02 ± 0.025 | 1.02 | 1.04 ± 0.064 | 0.9933 ± 0.0035 | 1 ± 0.014
c1ccc2c(c1)CC(N1CCN(c3cccc4c3OCCO4)CC1)C2 | 0.988 ± 0.019 | 0.9857 ± 0.0084 | 0.995 ± 0.015 | 1.03 ± 0.081 | 1.003 ± 0.0058 | 1.02 ± 0.011
Nc1nccc2c1ncn2[C@@H]1O[C@H](CO)[C@@H](O)[C@H]1O [3-deazaadenosine] | 0.989 ± 0.0099 | 0.973 ± 0.025 | 0.996 ± 0.012 | 0.981 ± 0.011 | 0.9687 ± 0.0035 | 0.968 ± 0.0062
O=C(c1ccc(Nc2nccc(-c3cc4ccccc4s3)n2)cc1)N1CCC(N2CCCC2)CC1 [IKK-16 (IKK Inhibitor VII)] | 0.901 ± 0.0072 | 0.626 ± 0.03 | 0.913 ± 0.015 | 0.837 ± 0.021 | 0.9453 ± 0.0065 | 0.0503 ± 0.008
CNCC[C@H](Oc1cccc2ccccc12)c1cccs1 [Duloxetine HCl] | 0.9993 ± 0.0011 | 0.9847 ± 0.0032 | 1.01 ± 0.018 | 0.98 ± 0.015 | 0.999 ± 0.0095 | 0.9923 ± 0.0083
C[n+]1cc2c3c(ccc2c2ccc4cc5c(cc4c21)OCO5)OCO3 [Sanguinarine chloride] | 1.04 ± 0.011 | -0.0014 ± 0.001 | 0.903 ± 0.2 | -0.00109 ± 0.00052 | 0.983 ± 0.037 | -0.000203 ± 0.00043
Cc1ccccc1CNc1ncnc2c1ncn2[C@@H]1O[C@H](CO)[C@@H](O)[C@H]1O [Metrifudil] | 1.01 ± 0.011 | 1.03 ± 0.017 | 1.02 | 1.04 ± 0.071 | 0.996 ± 0.004 | 1.001 ± 0.0085
O=C(O)C1CCNCC1 [Isonipecotic acid] | 1.003 ± 0.0058 | 1.02 ± 0.017 | 1.01 ± 0.018 | 1.04 ± 0.07 | 0.9937 ± 0.0015 | 1.001 ± 0.0078
Cc1ccccc1/C=C/C1=NCCN1 [Metrazoline oxalate] | 0.9993 ± 0.0011 | 1.002 ± 0.0072 | 1.01 | 0.987 ± 0.017 | 0.995 ± 0.007 | 1.002 ± 0.0076
CN(N=O)C(=O)N[C@@H]1[C@@H](O)[C@H](O)[C@@H](CO)O[C@@H]1O [Streptozocin] | 1 ± 0.014 | 1.03 ± 0.015 | 1.001 ± 0.0081 | 1.04 ± 0.01 | 0.9943 ± 0.0051 | 1
CC(C)[C@H]1c2ccc(F)cc2CC[C@@]1(CCN(C)CCCc1nc2ccccc2[nH]1)OC(=O)C1CC1 | 0.9943 ± 0.0051 | -0.000718 ± 0.00075 | 1.013 ± 0.0058 | 1.08 ± 0.035 | 0.989 ± 0.0095 | -6.33e-05 ± 0.0017
COCC(=O)O[C@]1(CCN(C)CCCc2nc3ccccc3[nH]2)CCc2cc(F)ccc2[C@@H]1C(C)C [Mibefradil dihydrochloride] | 0.977 ± 0.011 | 0.0303 ± 0.012 | 1 ± 0.015 | 0.827 ± 0.24 | 0.9887 ± 0.0031 | 0.00844 ± 0.014
CCOc1ccc(Cc2cc([C@@H]3O[C@H](CO)[C@@H](O)[C@H](O)[C@H]3O)ccc2Cl)cc1 [Dapagliflozin] | 1.01 ± 0.016 | 1.02 ± 0.026 | 1.02 ± 0.015 | 1.04 ± 0.017 | 1.001 ± 0.0081 | 1 ± 0.011
CNC(=O)[C@H]1O[C@@H](n2cnc3c(N)ncnc32)[C@H](O)[C@@H]1O [5'-N-Methyl carboxamidoadenosine] | 0.982 ± 0.02 | 0.972 ± 0.015 | 0.988 ± 0.013 | 0.961 ± 0.0028 | 0.9893 ± 0.0078 | 0.976 ± 0.0053
O=C(O)/C(=C\c1c(C(=O)O)[nH]c2cc(Cl)cc(Cl)c12)c1ccccc1 | 1.02 ± 0.015 | 1.06 ± 0.017 | 1.017 ± 0.0058 | 1.08 ± 0.081 | 0.995 ± 0.002 | 1.013 ± 0.0058
C/C=C1\NC(=O)[C@H]2CSSCC/C=C/[C@H](CC(=O)N[C@H](C(C)C)C(=O)N2)OC(=O)[C@H](C(C)C)NC1=O [Depsipeptide] | 6.37e-05 ± 0.001 | 1.05 ± 0.02 | 0.00143 ± 0.00036 | 1.027 ± 0.0058 | 0.00028 ± 0.00044 | 1.01
C/C=C1\NC(=O)[C@H]2CSSCC/C=C/[C@H](CC(=O)N[C@H](C(C)C)C(=O)N2)OC(=O)[C@H](C(C)C)NC1=O [Romidepsin (FK228, Depsipeptide)] | 0.00704 ± 0.0021 | 0.000455 ± 0.00053 | 0.00593 ± 0.0021 | 0.000393 ± 0.00068 | 0.00559 ± 0.0012 | 2.1e-05 ± 0.00023
C/C=C1\NC(=O)[C@H]2CSSCC/C=C/[C@H](CC(=O)N[C@H](C(C)C)C(=O)N2)OC(=O)[C@H](C(C)C)NC1=O [Romidepsin] | 1.005 ± 0.0092 | 1.02 ± 0.011 | 1.007 ± 0.0058 | 1.02 ± 0.015 | 0.9903 ± 0.0045 | 0.979 ± 0.019
O=C(O)C1CCCNC1 (racemic) [(±)-Nipecotic acid] | 0.9947 ± 0.005 | 1.01 ± 0.014 | 1.02 ± 0.059 | 1.02 ± 0.021 | 1 ± 0.01 | 1.013 ± 0.0058
CN(C)CCSSCCNC(=O)C1CCN(C(=O)CSc2ccc(Cl)cc2)CC1 | 1.01 ± 0.01 | 1.04 ± 0.015 | 1.027 ± 0.0058 | 1.05 ± 0.01 | 0.9967 ± 0.0035 | 0.9967 ± 0.0042
N[C@@H](Cc1c[nH]cn1)C(=O)O [L-Histidine hydrochloride] | 1.017 ± 0.0058 | 0.996 ± 0.012 | 1 ± 0.014 | 1.02 ± 0.01 | 0.9973 ± 0.0038 | 0.9973 ± 0.0046
O=C(O)c1ccnc(C(=O)O)c1 [2,4-Pyridinedicarboxylic Acid] | 1 ± 0.022 | 0.999 ± 0.045 | 0.996 ± 0.021 | 1.01 ± 0.024 | 0.996 ± 0.015 | 0.999 ± 0.015
CN=c1nc(-c2ccccc2)n(-c2ccccc2)s1 | 1.003 ± 0.0058 | 1.04 ± 0.031 | 0.832 ± 0.33 | 1.02 ± 0.01 | 1.01 | 1.017 ± 0.0058
O=C1Nc2ccc(I)cc2C1=Cc1cc(Br)c(O)c(Br)c1 | 1.047 ± 0.0058 | 1.113 ± 0.0058 | 1.04 ± 0.01 | 1.08 ± 0.021 | 1.02 ± 0.01 | 1.043 ± 0.0058
Cc1nc(N=Nc2cc([N+](=O)[O-])ccc2Cl)c(COP(=O)(O)O)c(C=O)c1O [MRS 2211 sodium salt hydrate] | 1.003 ± 0.0061 | 1.023 ± 0.0058 | 0.9933 ± 0.0099 | 0.995 ± 0.036 | 1.01 ± 0.013 | 1.006 ± 0.0075
Cc1c2oc3c(C)ccc(C(=O)N[C@@H]4C(=O)N[C@H](C(C)C)C(=O)N5CCC[C@H]5C(=O)N(C)CC(=O)N(C)[C@@H](C(C)C)C(=O)O[C@@H]4C)c3nc-2c(C(=O)N[C@@H]2C(=O)N[C@H](C(C)C)C(=O)N3CCC[C@H]3C(=O)N(C)CC(=O)N(C)[C@@H](C(C)C)C(=O)O[C@@H]2C)c(N)c1=O [Dactinomycin] | 0.0161 ± 0.0015 | 0.0688 ± 0.0039 | 0.0397 ± 0.0056 | 0.183 ± 0.016 | 0.0046 ± 0.00021 | 0.0187 ± 0.0011
COc1cc2c(cc1OC)-c1c/c(=N\c3c(C)cc(C)cc3C)n(C)c(=O)n1CC2 [Trequinsin hydrochloride] | 1.03 ± 0.015 | 1.02 ± 0.022 | 0.908 ± 0.2 | 1.033 ± 0.0058 | 1.023 ± 0.0058 | 1.05 ± 0.035
CC(Cc1ccccc1)Nc1ncnc2c1ncn2C1OC(CO)C(O)C1O (stereo not drawn) [R(-)-N6-(2-Phenylisopropyl)adenosine] | 0.998 ± 0.002 | 1.01 ± 0.018 | 0.9997 ± 0.0096 | 1.03 ± 0.031 | 1.013 ± 0.0058 | 1.02 ± 0.017
CC(=O)NC(C(=O)O)C(C)(C)SN=O (centres undefined) [S-Nitroso-N-acetylpenicillamine] | 0.998 ± 0.014 | 1 ± 0.026 | 1.01 ± 0.011 | 0.987 ± 0.023 | 0.9937 ± 0.0011 | 0.9943 ± 0.0055
